Most compounds without a hit are left out; they make up all but 22% or so of the library.
Pf growth 96h: P. falciparum growth inhibition at 96 hour, primary screen for plastid delayed-death inhibitors. hit rate 6.9% among 320,000. P. falciparum luciferase reporter growth, 96 h. Potency, µM (doses to about 28.7 µM), for inactives: at the highest dose activity change, negative = inhibition, actives largely listed as inhibitors; also: potency is read from the fitted curve at half-maximal effect; % is scaled to controls: 0 for no effect and ±100 for the full control effect
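Plates of compound plus infected erythrocytes (2% hematocrit, 0.05% parasitemia final) incubate 96 hours, 37 C, 5% CO2. Detection reagent added; reduced luminescence from the parasites' luciferase reporter flags inhibition.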
LmPK inh: blocks Leishmania mexicana pyruvate kinase activity; Potency, µM (series often up to 57.5 µM), inactives show at the highest dose activity change, negative = inhibition, hits mostly inhibitors; Q27686; AID 1721; purified LmPK, Kinase-Glo ATP luminescence, 1 h; hit rate 0.37% among 290,000; also: potency is read from the fitted curve at half-maximal effect; % is scaled to controls: 0 for no effect and ±100 for the full control effect
Target sequence (Q27686 whole entry, looked up): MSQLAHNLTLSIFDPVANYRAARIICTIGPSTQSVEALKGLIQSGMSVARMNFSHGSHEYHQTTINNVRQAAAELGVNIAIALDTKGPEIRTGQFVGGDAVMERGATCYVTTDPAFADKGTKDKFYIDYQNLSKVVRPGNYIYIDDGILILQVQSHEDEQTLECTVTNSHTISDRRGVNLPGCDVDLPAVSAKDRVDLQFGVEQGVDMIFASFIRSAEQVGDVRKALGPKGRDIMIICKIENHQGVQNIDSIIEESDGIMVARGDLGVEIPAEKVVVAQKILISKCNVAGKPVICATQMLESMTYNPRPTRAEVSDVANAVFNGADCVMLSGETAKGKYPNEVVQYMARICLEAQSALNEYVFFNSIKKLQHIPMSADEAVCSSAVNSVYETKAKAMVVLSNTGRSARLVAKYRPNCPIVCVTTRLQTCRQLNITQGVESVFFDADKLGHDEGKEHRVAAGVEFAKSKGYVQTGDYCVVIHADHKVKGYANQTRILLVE
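In 50 mM imidazole pH 7.2 with 7 mM MgCl2, LmPK (0.1 nM) turned over PEP (0.5 mM) and ADP (0.1 mM) for 1 h at room temperature. Luciferase read-out of ATP.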
Pf growth 48h: inhibits P. falciparum growth in the first generation, 48 h | P. falciparum luciferase growth in erythrocytes, 48 h | Potency, µM (doses to about 28.7 µM), without a hit: at the top dose activity change, negative = inhibition, hits mostly inhibitors | hit rate 5.9% among 310,000 | AID 504832; also: potency is read from the fitted curve at half-maximal effect; % is scaled to controls: 0 for no effect and ±100 for the full control effect
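A one-generation exposure of luciferase-tagged malaria parasites in RPMI 1640/Albumax erythrocyte culture, 37 C and 5% CO2. Inhibition is inferred from decreased luminescence after adding detection reagent.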
Shiga toxin inh: inhibitors of Shiga toxin in Vero cells; Vero cells, Shiga toxin protein synthesis inhibition reporter; inhibition, % at 38.7 µM; hit rate 9.2% among 290,000; AID 2315; in the data active = inhibition mostly above about 28%, no sharp cut-off; inactive = mostly below about 43%; also: 0% is about no effect
CHX counter: counter-screen for Shiga toxin inhibitors: cycloheximide protein synthesis inhibition | cell reporter, cycloheximide protein synthesis inhibition counterscreen | max response, % | hit rate 12% among 300,000; in the data active = max response mostly above about 13%, no sharp cut-off; inactive = mostly below about 14%; also: read at 38.3 µM for the half of the compounds with a filed dose; 0% is about no effect
Starred values were filed as active, the others as inactive; i = inactive; u = inconclusive; x = not tested or not shown; [ ] = another dose, or the depositor's remark. Unless noted, calls follow the shape of the dose curve; as a rule, active = well fitted inhibition curve with a large enough effect; inconclusive = small, poorly fitted or top-dose-only effect, or another doubt; inactive = no such curve, though single readings can be large or run the other way.

SMILES | Pf growth 96h | LmPK inh | Pf growth 48h | Shiga toxin inh | CHX counter
O=C(CNC(c1ccccc1)c1ccccc1)Nc1cc([N+](=O)[O-])ccc1Cl | 13.1µM* | 7.6% | u | -9.0 | -3.3
Cc1[nH]c2ccccc2c1C(=O)C(=O)N1c2ccccc2CC1C (centres undefined) | 11.7µM* | 8.6% | 6.57µM* | -7.4 | -2.1
CC1=CC(=C2C(=O)c3ccccc3C2=O)C=C(C)O1 | -26.8% | -9.8% | 25.7% | 17.7 | 11.3*
Cc1ccc(C(=O)OCC(=O)c2ccccc2)cc1 | u | -6.8% | 275.7% | 48.3* | 22.7*
C=CCn1c(O)c(N=O)c2ccccc21 | u | 1.3% | -3.4% | -9.0 | -2.4
CC(C)OCCCNC(=O)c1cn(C)c2ccc(S(=O)(=O)N3CCCC3)cc2c1=O | u | 6.3% | u | -6.3 | 0.8
CCc1cccc(CC)c1-n1c(SCC(=O)N2CCc3ccccc3C2)nnc1-c1cccnc1 | 6.57µM* | -0.2% | 11.7µM* | -13.0 | -6.0
Cc1cc(Nc2ccc(Cl)cc2)n(-c2ccccc2)n1 | -18.9% | 12.3% | x | 2.9 | 3.8
CCCC(c1nnnn1C(C)(C)C)N1CCN(C(=O)c2ccco2)CC1 (centres undefined) | -14.4% | -0.7% | -2.6% | -11.4 | 6.0
COc1ccc(COCC(O)CN(Cc2ccco2)Cc2ccccc2O)cc1 (centres undefined) | 4.65µM* | 1.2% | 8.28µM* | -10.7 | -0.9
COC(=O)C/C=C/[C@@H](C)[C@@H](/C=N/OC[C@H]1O[C@H](c2ccccc2)C=C[C@@H]1Oc1ccc(OC)cc1)NS(=O)(=O)c1ccc(C)cc1 | 7.38µM* | 0.5% | 11.7µM* | -9.4 | -2.4
c1ccc(CCNc2nc(-c3ccncc3)cs2)cc1 | 32.6% | -8.2% | 86.9% | 51.9 | 29.0*
CCOC(=O)C1CCN(CC(=O)Nc2cc(S(=O)(=O)N3CCCCC3)ccc2Cl)CC1 | u | x | 11.7µM* | x | x
O=C(c1ccc(COCC(F)(F)F)o1)N1CCCC1 | u | 3.4% | 18.9% | 2.9 | -5.4
CC(=O)N/N=C\c1ccccc1OC/C=C/c1ccccc1 | u | 7.3% | 2.9% | 92.9 | 21.7*
O=C(Nc1ccc(N2CCOCC2)c(Cl)c1)c1cc2ccccc2o1 | -28.7% | -0.5% | 23.7% | 71.2* | 39.2*
Cc1ccc(C)c(S(=O)(=O)/N=C2\C=C(NS(=O)(=O)c3ccccc3)C(=O)c3ccccc32)c1 | u | -4.0% | u | -7.4 | -3.6
CCCn1c(COc2ccccc2OC)nc2ccccc21 | 12.7% | 9.1% | 0.0% | x | 14.2*
O=C(c1cc(COc2ccc(F)cc2Cl)on1)N1CCC(OCc2cccnc2)CC1 | 107.8% | -0.1% | u | 18.8 | -0.8
COc1ccc(OC)c(C(c2nnnn2Cc2ccccc2)N2CCN(C3CCCCC3)CC2)c1 (centres undefined) | -16.2% | -0.3% | 10.4µM* | -12.0 | -1.1
CC(=O)Nc1ccc(NC(=O)C/C(C)=N/NC(=O)C(=O)N2CCCC2)cc1 | u | -8.0% | 33.5% | 4.8 | 17.0
COc1cc(C2=NOC(C(=O)Nc3ccc(C(C)=O)cc3)C2)cc(OC)c1OC (centres undefined) | u | 2.6% | 33.8% | 80.7* | 28.7*
CC(Oc1cccnc1[N+](=O)[O-])C(=O)Nc1cccc(Cl)c1 (centres undefined) | u | x | -29.7% | x | x
O=C(/C=C/c1ccccc1)c1ccc2c(c1)OCO2 | 19.6% | u | 58.1% | 59.2* | 37.4*
O=C(CCCCCn1c(=S)[nH]c2ccc(N3CCOCC3)cc2c1=O)NC1CCN(Cc2ccccc2)CC1 | 10.0% | -1.7% | u | 7.5 | -3.0
SMILES | Pf growth 96h | LmPK inh | Pf growth 48h | Shiga toxin inh | CHX counter
O=C(Cc1nc2ccccc2[nH]1)c1ccc(Br)cc1 | 1.65µM* | 6.0% | u | 76.5* | 28.5*
O=C(NC(=S)Nc1cc([N+](=O)[O-])ccc1O)c1cccnc1 | u | -0.1% | 111.3% | 4.0 | 4.6
Nc1nc(N)c2sc3nc4c(cc3c2n1)CCC4 | x | -16.5% | 56.5% | 52.0 | 25.5*
Cc1cc2oc(=O)cc(CN3CCCCC3)c2cc1C(C)C | 5.6% | 5.6% | 7.38µM* | -2.4 | 1.2
COCn1c(COc2ccc3ccccc3c2)nc2ccccc21 | 13.1% | 0.5% | 121.8% | 76.8* | 22.2*
O=C(/C=C/c1c(Cl)cccc1Cl)Nc1ccncc1 | u | 11.1% | x | 36.1 | 13.4*
O=C(O)/C=C/C(=O)Nc1ccc(OCc2ccccc2)cc1 | 41.8% | -1.7% | 37.9% | 54.0 | 19.1*
O=C(NNc1c2ccccc2nc2ccccc12)c1ccc(Cl)cc1 | -1.2% | -1.6% | 13.1µM* | -10.9 | -7.3
Cc1cccc(Nc2ncc3c(n2)CC(C)CC3=O)c1 (centres undefined) | x | 4.9% | 334.6% | 112.1* | 32.9*
CNCCCC1Sc2ccccc2Oc2ccccc21 (centres undefined) | 9.28µM* | 0.2% | u | -7.7 | -4.5
Cc1ccc(CNC(C)c2ccccc2)cc1 (centres undefined) | 14.1% | -2.4% | 13.5% | -1.9 | -1.3
O=C1Nc2ccccc2/C1=N\c1sc2c(c1C(=O)Nc1ccccc1)CCCC2 | 2.33µM* | -2.8% | 7.38µM* | 22.4* | 8.4
Cc1cccc(N2CCN(C(=O)c3ccc(-n4cncn4)c([N+](=O)[O-])c3)CC2)c1C | u | -1.6% | -4.2% | -5.3 | -1.7
CC1CCCCC1NS(=O)(=O)c1ccc(S(=O)(=O)NCc2ccncc2)cc1 (centres undefined) | u | 0.8% | 14.7µM* | -6.3 | 5.8
CC(C)(C)c1nc2sc3c(c2c(=O)o1)CCCC3 | 8.2% | -15.5% | x | -6.2 | -5.5
CCC/C=N/NC(=O)c1cc(Br)ccc1O | -15.5% | -2.7% | 11.8% | 25.9 | 5.5
CSc1nc(N)nc(SC2C=CCCC2)c1C#N (centres undefined) | -1.5% | -10.8% | -28.5% | 60.2 | 25.9*
CC(C)(Oc1ccc(Cl)cc1)C(=O)N/N=C/c1cn[nH]c1-c1ccccc1 | u | 7.5% | x | 12.4 | 6.8
Cc1ccc(C(=O)Nc2nccs2)cc1 | 439.0% | u | i | 115.9* | 36.6*
O=C(NCc1cccs1)c1ccc([N+](=O)[O-])cc1Cl | 45.1% | 0.5% | 30.1% | 23.8 | 11.0*
CCOC(=O)c1c(-c2ccc(OC)cc2)csc1NC(=O)CSc1ncnc2sccc12 | 5.22µM* | 1.8% | u | -13.2 | -2.1
O=C(Nc1cccc(S(=O)(=O)NC2=NCCCCC2)c1)c1ccc(Cl)cc1 | u | x | -6.7% | x | x
Cn1nnnc1SCC(=O)NC(=O)c1cccc([N+](=O)[O-])c1 | 83.6% | 6.0% | 18.4% | -5.3 | -2.6
NC(=O)CC(NC(=O)c1cccc(Br)c1)c1ccc(NC2CCN(Cc3ccccc3)CC2)c([N+](=O)[O-])c1 (centres undefined) | u | 1.8% | 25.2% | -7.0 | -1.9
O=C(NC(=S)Nc1cccc([N+](=O)[O-])c1)c1ccco1 | 8.28µM* | -0.5% | 56.2% | -9.7 | 6.2
Cc1ccc2nccc(C(=O)N3CCCC(Nc4ccc(F)cc4)C3)c2c1 (centres undefined) | u | 2.7% | 12.9% | 8.3 | 2.9
CCOc1ccc(C(=O)NCC(C)NC(=O)c2ccc(OCC)cc2)cc1 (centres undefined) | 0.4% | 2.2% | 6.6% | 0.4 | 1.0
CCC(=O)OCC(=O)N=c1sccn1Cc1ccccc1Cl | u | 1.3% | u | -19.5 | -3.9

Screening results as filed in PubChem BioAssay.
